{"source": "PubChem BioAssay (NCI)", "note": "This is part of a sample that, as a whole, favours compounds with a hit. Of some 83,000 tested, about 20% had one in any assay.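 A percent growth of 40 corresponds to 60% growth inhibition; 0 means no net growth; -100 means all cells died. Active threshold: below 10.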 Calls of active or inactive are those of the source."}
{"test_system": "HT29 colon", "assay": "NCI-60 one-dose screen, 48 h (100 = growth as untreated, 0 = no growth, -100 = all killed)", "conditions": "10 µM unless noted"}
{"molecule": "COc1ccc2c(c1)NC(=O)CN2c1nc(NC2CC2)nc2ccccc12", "growth": "3.45% (active)"}
{"molecule": "Nc1c(C(=O)Nc2cccc(Cl)c2Cl)sc2nc3c(cc12)C(=O)CCC3", "growth": "85.5% (inactive)"}
{"molecule": "CC(=O)Nc1ccc(S(=O)(=O)N2C(=O)CCC2C(=O)Nc2ccc(Br)cc2)cc1", "note": "(stereo not drawn)", "growth": "21.4% (inactive)"}
{"molecule": "Nc1nc(-c2cc3ccccc3o2)cc(=O)c(=O)[nH]1", "growth": "99.7% (inactive)"}
{"molecule": "Cc1nn(-c2ccc(Cl)cc2)c(=O)n1CCOc1ccccc1Cl", "growth": "95.9% (inactive)"}
{"molecule": "Cc1cc(C(=O)CSc2nc3ccccc3c(=O)[nH]2)c(C)n1C", "growth": "96.6% (inactive)"}
{"molecule": "Cc1ccc(C2=NN(c3ccc(S(=O)(=O)NC(=O)NCc4ccccc4)cc3)C(c3ccc(N(C)C)cc3)C2)c(C)c1", "note": "(stereo not drawn)", "growth": "43% (inactive)"}
{"molecule": "O=C(/C=C/CN1CCOCC1)Nc1cc2c(Nc3cccc(Cl)c3F)ncnc2cc1OCCOC(F)F", "growth": "66.3% (inactive)"}
{"molecule": "COc1ccc(/C(=N/O)c2cc(OC)c(OC)c(OC)c2)c(OC)c1N", "growth": "13.7% (inactive)"}
{"molecule": "O=[N+]([O-])c1ccc(S(=O)(=O)N2CCN(c3ccnc4cc(Cl)ccc34)CC2)c([N+](=O)[O-])c1", "growth": "93.5% (inactive)"}
{"molecule": "Cc1cc(N/C=c2\\sc3ncnn3c2=O)no1", "growth": "102% (inactive)"}
{"molecule": "O=C(Nc1ccc(F)c(Cl)c1)c1n[nH]c(=O)c2ccccc12", "growth": "112% (inactive)"}
{"molecule": "O=C(CCCn1c(=O)c2sc3ccccc3c2n2nnc(-c3ccccc3)c12)NCCc1cnc[nH]1", "growth": "-94.1% (active)"}
{"molecule": "CC1=C(C#N)C(C)(C)C(C#N)=C(C)N1", "growth": "105% (inactive)"}
{"molecule": "COc1cc(CCn2nnc3c(Nc4ccc(N5CCOCC5)cc4)ncnc32)cc(OC)c1", "growth": "99.3% (inactive)"}
{"molecule": "COc1ccc(-c2cn[nH]c2-c2cc(OC)c3c(c2)OCO3)cc1", "growth": "5.01% (active)"}
{"molecule": "Cc1ccc(OCCn2c(C)nn(-c3ccc(Cl)cc3)c2=O)cc1", "growth": "119% (inactive)"}
{"molecule": "O=C(Nc1ccc(I)cc1)c1cc([N+](=O)[O-])ccc1O", "growth": "48.7% (inactive)"}
{"molecule": "O=C(NNC(=S)Nc1ccccc1)c1ccccn1", "growth": "57.2% (inactive)"}
{"molecule": "COc1ccc(-c2cn[nH]c2-c2cc(OC)c3c(c2)OCCO3)cc1", "growth": "1.7% (active)"}
{"molecule": "COc1cc(Cn2c(SCCC(=O)Nc3ccc(F)cc3)nc3ccccc3c2=O)cc(OC)c1OC", "growth": "86.9% (inactive)"}
{"molecule": "COc1cc(-c2cc(/C=C3\\CCCCC3=O)[nH]n2)cc(OC)c1OC", "growth": "100% (inactive)"}
{"molecule": "Cc1ccc(S(=O)(=O)NCCCNc2nccc(-c3c(-c4ccccc4)nc4sccn34)n2)cc1", "growth": "18.5% (inactive)"}
{"molecule": "O=C1C2=C(C(=O)c3c(O)ccc(O)c31)N(c1cccnc1)Cc1ccccc1O2", "growth": "-60.4% (active)"}
{"molecule": "COc1ccc(NC(=O)CSc2nc3ccc(Cl)cc3c(=O)n2-c2ccccc2C(F)(F)F)c(OC)c1OC", "growth": "97.3% (inactive)"}
{"molecule": "CC(C)C[C@H](NC(=O)[C@@H](Cc1ccccc1)n1ccc(Nc2ccccc2)cc1=O)B(O)O", "growth": "-14.1% (active)"}
{"molecule": "Cc1cccc(NC(=O)c2sc3nc4c(cc3c2N)CCCC4)c1", "growth": "15.4% (inactive)"}
{"molecule": "O=c1oc2c([nH]c3ccc4ccccc4c32)c2ccccc12", "growth": "111% (inactive)"}
{"molecule": "CC1CCc2c(sc(NC(=O)CSc3nnc4ccccn34)c2C(N)=O)C1", "note": "(stereo not drawn)", "growth": "117% (inactive)"}
{"molecule": "CC1Cc2c(N(C)C)ncnc2N(C)c2ccc(Cl)cc21", "note": "(stereo not drawn)", "growth": "10.8% (inactive)"}
{"molecule": "CCC(=O)Oc1cc(/C=C/C(=O)O[C@H]2C[C@H]3CN4CCc5c([nH]c6cc(OC)ccc56)[C@@H]4C[C@@H]3[C@@H](C(=O)OC)[C@@H]2OC)ccc1OC", "growth": "-1.66% (active)"}
{"molecule": "CN(C)C/C=C/C(=O)Nc1cc2c(Nc3cccc(Cl)c3F)ncnc2cc1OCCOC(F)F", "growth": "18.2% (inactive)"}
{"molecule": "O=C1Nc2cc(Cl)ccc2Oc2cc(Oc3ccccc3)ccc21", "growth": "17.4% (inactive)"}
{"molecule": "c1cncc(CNc2ccccc2-c2nnc(Nc3ccc4c(c3)OCCO4)o2)c1", "growth": "2.31% (active)"}
{"molecule": "COC1=CC(c2ccc[nH]2)=N/C1=C\\c1[nH]c(C)c(C(=O)CCCCC(=O)Oc2ccc3c(c2)CCC2C3CC[C@]3(C)[C@@H](O)CC[C@@H]23)c1C", "note": "(stereo partly drawn)", "growth": "38.7% (inactive)"}
{"molecule": "COc1ccc(/C=c2\\sc3n(c2=O)C2C(NN=3)N(C)C(=O)N2C)cc1", "note": "(stereo not drawn)", "growth": "8.76% (active)"}
{"molecule": "Cc1sc(N=Nc2ccc(N(C)C)cc2)[n+]([O-])c1C", "growth": "103% (inactive)"}
{"molecule": "COc1cc(/C=C/C(=O)c2ccccc2O)ccc1OCCCOc1cc2c(cc1OC)C(=O)N1CCC[C@H]1C=N2", "growth": "-41.4% (active)"}
